Data on 14 compounds can be found in PubChem BioAssay.

As usually defined, the inhibition is the relative decrease from the control value, in per cent.

Activity calls are given as the source filed them.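 The calls were made as follows, unless noted: active = fluorescence slope higher than the sample average by over 3 SD (cut at about -0.22 in these data, passing the limit was not always enough); inactive = the rest.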

A short description of experiment [1]: inhibitors of TNFa-induced NFkB p65 translocation, primary screen, imaging, HUVEC, MLSMR starter and 10KST1 sets (AID 438;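 active = inhibition above 20% together with a positive visual image hit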;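 also: compound added about 3h40 before a 20 min TNFalpha stimulation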;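 as to inhibition: signal is the nuclear over cytoplasmic p65 intensity ratio per well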). The following applies: HUVEC TNFa-induced p65 nuclear translocation; cell count: measured here: nuclei count (cytotoxicity indicator), at 2.08 µM; inhibition: at 2 µM, stronger effect = higher value, 0% TNFa-plus-vehicle, 100% no-TNFa wells.
Experiment [2] is described as follows: inhibitors of mutant huntingtin aggregation, primary screen, imaging, exon1htt(103Q)mCFP cells, high-content imaging (AID 483;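 active = visual image review flags a hit and inhibition of aggregation exceeds 20%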;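 also: compound exposure lasted 3 days before fixation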;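 as to nuclei count: percent of the per-plate median nuclei count of sample wells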). The following applies: exon1htt(103Q)mCFP cell line, aggregate imaging, at 2 µM; inhibition of aggregation: stronger effect = higher value; nuclei count: measured here: cell count, toxicity.
Experiment [3] in a line: inhibitors of E-selectin induction by TNFa, primary screen, imaging, HUVEC, immunofluorescence, MLSMR starter and 10KST1 sets (AID 487;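 active = visually confirmed hit in the image check and inhibition above 20%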;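 as to inhibition: signal is fraction of cell area covered by stained E-selectin grains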;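 as to nuclei count: 100% = median nuclei count of all wells on the same plate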). The following applies: HUVEC TNFalpha-induced E-selectin immunofluorescence imaging, at 2 µM; inhibition: stronger effect = higher value; nuclei count: measured here: cell number, toxicity.
Experiment [4] addresses Voltage-gated potassium channel subunit beta-2 (Rattus norvegicus) (UniProt P62483). Kind of experiment: KvBeta enzyme negative modulators, primary screen, biochemical, NADPH fluorescence (AID 622).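 Also: slope of raw intensity against log time taken from 70 to 1610 s.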 The following applies: recombinant KvBeta, 4-cyanobenzaldehyde reduction, at 10 µM, stronger effect = higher value.
The target is the same in experiment [5]. The experiment is described as follows: KvBeta positive modulators, primary screen, biochemical, NADPH fluorescence (AID 623;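 active = NADPH fluorescence slope more negative than the mean of all samples by about 3 SD, 99.7% confidence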;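 also: fluorescence intensity change per second fitted from 20 to 320 s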). The following applies: Recombinant KvBeta, NADPH fluorescence decrease slope, 10 min; at 10 µM; stronger effect = lower value.
Experiment [6] addresses Alpha-2C adrenergic receptor (Homo sapiens) (UniProt P18825). The experiment is described as follows: modulators of alpha2C/GIRK thallium flux, primary screen, cell-based, HEK293 alpha2C/GIRK1/2 (AID 624;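 active = fluorescence slope after compound addition differing from the mean of all screened samples at 99.7% confidence, in either direction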;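 also: slope of fluorescence ratio to pre-addition baseline per second over 15 to 24 s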). The following applies: thallium flux BTC fluorescence, at 10 µM, actives lie on both sides.
A short description of experiment [7]: inhibitors of Sendai virus-induced IRF3 signaling, primary screen, TLR/RLR signaling modifier project, cell-based, Sendai virus stimulus, luciferase, 10K MLSCN set (AID 602276;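 active = inhibition at or above 50% at 10 µM; inactive = inhibition below 50%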;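 also: firefly luciferase from ISG56 promoter only with Renilla not read in this screen; 0% = Sendai virus plus DMSO and 100% = medium plus DMSO without virus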). The following applies: HEK293 RL24 IRF3 luciferase reporter, at 10 µM, stronger effect = higher value. On the technique in general: A reporter such as luciferase makes a cellular process visible.

A short description of experiment [8]: inhibitors of poly I:C-induced TLR3 signaling, primary screen, cell-based, poly I:C stimulus, luciferase, 10K MLSCN set (AID 602277;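 active = inhibition of the reporter signal at or above 50%; inactive = inhibition below 50%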). The following applies: HEK293-TLR3 RL24 IRF3 luciferase reporter, at 10 µM, stronger effect = higher value.

Voltage-gated potassium channel subunit beta-2 (Rattus norvegicus), sequence (P62483 whole entry, looked up): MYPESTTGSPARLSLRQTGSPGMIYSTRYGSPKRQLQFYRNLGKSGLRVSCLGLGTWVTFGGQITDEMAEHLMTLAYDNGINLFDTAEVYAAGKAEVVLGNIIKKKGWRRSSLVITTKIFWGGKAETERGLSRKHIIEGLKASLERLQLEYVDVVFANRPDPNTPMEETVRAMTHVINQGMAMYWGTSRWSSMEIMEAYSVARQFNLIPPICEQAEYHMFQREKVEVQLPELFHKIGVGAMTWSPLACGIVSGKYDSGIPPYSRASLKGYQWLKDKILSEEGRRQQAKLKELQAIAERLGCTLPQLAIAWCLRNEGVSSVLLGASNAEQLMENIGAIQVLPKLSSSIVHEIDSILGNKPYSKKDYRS
Alpha-2C adrenergic receptor (Homo sapiens), sequence (P18825 whole entry, looked up): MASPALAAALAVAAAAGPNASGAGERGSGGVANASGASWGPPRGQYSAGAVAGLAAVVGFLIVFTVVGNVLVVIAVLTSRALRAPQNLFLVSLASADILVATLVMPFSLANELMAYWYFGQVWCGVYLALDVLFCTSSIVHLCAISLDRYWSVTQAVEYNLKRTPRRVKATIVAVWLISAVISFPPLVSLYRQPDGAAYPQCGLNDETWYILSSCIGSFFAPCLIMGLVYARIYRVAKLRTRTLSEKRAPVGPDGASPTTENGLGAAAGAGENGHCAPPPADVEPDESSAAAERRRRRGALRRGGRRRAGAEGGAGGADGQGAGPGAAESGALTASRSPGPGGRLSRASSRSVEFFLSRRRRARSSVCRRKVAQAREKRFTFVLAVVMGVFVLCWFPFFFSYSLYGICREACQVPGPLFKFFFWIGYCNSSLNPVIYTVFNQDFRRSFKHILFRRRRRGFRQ

`O=C(Nc1c(C(=O)NCc2ccco2)cnn1-c1ccccc1)c1ccc(F)cc1`: the cell count in experiment [1] worked out at 400. For the same compound, the inhibition in experiment [1] is 6.3% (inactive); in experiment [3] it was -23.9% (inactive); in experiment [7] it was -1.86% (inactive); in experiment [8] it was 15.1% (inactive). In addition, the inhibition of aggregation in experiment [2] was 12.1% (inactive). The nuclei count in experiment [2] was 81.6%; in experiment [3], 89.1%. In experiment [4], the fluorescence slope was -0.294 (inactive). For the same compound, the NADPH fluorescence slope in experiment [5] is -2.8e-06 (inactive). In experiment [6], the slope was 0.00584 (inactive).
In the case of `COc1cccc(NC(=O)N2CCC(N3CCCCC3)CC2)c1`, the cell count in experiment [1] came out at 369. Moreover, the inhibition was 5.2% (inactive) in experiment [1], -124% (inactive) in experiment [3], 15.9% (inactive) in experiment [7] and 26.1% (inactive) in experiment [8]. Also, in experiment [2], the inhibition of aggregation is 7.2% (inactive). In addition, the nuclei count came to 105% in experiment [2] and 119% in experiment [3]. In addition, the fluorescence slope in experiment [4] was -0.582 (inactive). The NADPH fluorescence slope in experiment [5] was 2.5e-05 (inactive). The slope in experiment [6] was 0.00728 (inactive).
Consider `COC(=O)c1ccccc1S(=O)(=O)N(CCCO)Cc1cc2c(C)ccc(C)c2[nH]c1=O`, for which, in experiment [1], the cell count was determined as 688. Also, the inhibition in experiment [1] is -5.1% (inactive); in experiment [3], -55.4% (inactive); in experiment [7], 2.69% (inactive); in experiment [8] it was 27.6% (inactive). The inhibition of aggregation in experiment [2] is -9% (inactive). Moreover, the nuclei count in experiment [2] was 108%; in experiment [3], 120%. Also, the fluorescence slope in experiment [4] was -0.501 (inactive). Also, the NADPH fluorescence slope in experiment [5] is 6.1e-06 (inactive). The slope in experiment [6] is 0.00564 (inactive).
Take `COc1ccc2c(=O)c3c(=O)n(Cc4ccco4)c(-c4cc(OC)c(OC)c(OC)c4)nc3oc2c1`: the cell count in experiment [1] came out at 483. Further, the inhibition was -9.2% (inactive) in experiment [1], -11.9% (inactive) in experiment [3], 3.4% (inactive) in experiment [7] and -1.04% (inactive) in experiment [8]. In experiment [2], the inhibition of aggregation was -28.3% (inactive). Also, the nuclei count was 96.6% in experiment [2] and 121% in experiment [3]. Besides, the fluorescence slope in experiment [4] was -0.525 (inactive). Also, the NADPH fluorescence slope in experiment [5] is 5.6e-06 (inactive). Besides, in experiment [6], the slope was 0.00457 (inactive).
On to `O=C(CN(Cc1cccs1)C(=O)CNS(=O)(=O)c1ccccc1)NCc1ccco1`, for which the cell count in experiment [1] was determined as 473. Moreover, the inhibition in experiment [1] is -4.2% (inactive); in experiment [3], -65.9% (inactive); in experiment [7], -8.34% (inactive); in experiment [8], -2.97% (inactive). Further, in experiment [2], the inhibition of aggregation is -5% (inactive). Moreover, the values for the nuclei count in experiment [2] and in experiment [3] were 104% and 98.5%, respectively. Moreover, the fluorescence slope in experiment [4] is -0.594 (inactive). Further, the NADPH fluorescence slope in experiment [5] was 3.8e-05 (inactive). Besides, in experiment [6], the slope is 0.00631 (inactive).
On to `O=C1c2ccccc2-c2ccc(C(=O)N3CCOCC3)cc21`, for which the cell count in experiment [1] came to 623. Also, the inhibition in experiment [1] is -4.1% (inactive); in experiment [3], -103% (inactive); in experiment [7] it was 5.8% (inactive); in experiment [8] it was -1.97% (inactive). Further, the inhibition of aggregation in experiment [2] is -6.2% (inactive). Besides, the nuclei count in experiment [2] came out at 81.1%; in experiment [3], 101%. The fluorescence slope in experiment [4] is -0.235 (inactive). In experiment [5], the NADPH fluorescence slope is -1.8e-05 (inactive). In experiment [6], the slope is 0.00393 (inactive).
Consider `CC(=O)c1ccc(NC(=O)CSc2nnc(-c3ccoc3C)n2Cc2ccccc2)cc1`, for which the cell count in experiment [1] was 366. Also, the inhibition is -4.2% (inactive) in experiment [1], -35.8% (inactive) in experiment [3], -9.45% (inactive) in experiment [7] and -12% (inactive) in experiment [8]. Moreover, in experiment [2], the inhibition of aggregation is 5.2% (inactive). Also, the values for the nuclei count in experiment [2] and in experiment [3] were 98.2% and 99.5%, respectively. Moreover, the fluorescence slope in experiment [4] was -0.432 (inactive). Also, the NADPH fluorescence slope in experiment [5] was -2e-09 (inactive). In addition, the slope in experiment [6] was 0.00468 (inactive).
Turning to `Cc1ccc(S(=O)(=O)C2(C(=O)NC3CCCC3)CC2)cc1`, the cell count in experiment [1] came to 463. For the same compound, the inhibition is -4.2% (inactive) in experiment [1], -58.4% (inactive) in experiment [3], 13.7% (inactive) in experiment [7] and 36.5% (inactive) in experiment [8]. For the same compound, in experiment [2], the inhibition of aggregation was -10.8% (inactive). The nuclei count was found to be 110% in experiment [2] and 115% in experiment [3]. Also, in experiment [4], the fluorescence slope is -0.602 (inactive). The NADPH fluorescence slope in experiment [5] was 1.6e-05 (inactive). In addition, in experiment [6], the slope is 0.00643 (inactive).
`c1ccc(-c2nc3ccccc3nc2-c2ccccn2)nc1`: in experiment [1], the cell count was found to be 746. For the same compound, the inhibition is -8.5% (inactive) in experiment [1], -17.4% (inactive) in experiment [3], 11.1% (inactive) in experiment [7] and 14.2% (inactive) in experiment [8]. Moreover, in experiment [2], the inhibition of aggregation is 4.8% (inactive). The values for the nuclei count in experiment [2] and in experiment [3] were 93.9% and 118%, respectively. Moreover, the fluorescence slope in experiment [4] is -0.491 (inactive). Also, the NADPH fluorescence slope in experiment [5] was -3.4e-05 (inactive). In experiment [6], the slope is 0.0056 (inactive).
For `Cc1ccc(C)c(N2CCN(CCCNC(=O)Cn3cc4c(n3)CCC(C)C4)CC2)c1` (centres undefined), the cell count in experiment [1] stood at 554. Besides, the inhibition in experiment [1] was 9.9% (inactive); in experiment [3] it was 29.9% (inactive); in experiment [7], 13.6% (inactive); in experiment [8], 41% (inactive). Also, in experiment [2], the inhibition of aggregation was -8.9% (inactive). In addition, the nuclei count in experiment [2] worked out at 90.9%; in experiment [3], 106%. The fluorescence slope in experiment [4] is -0.574 (inactive). For the same compound, in experiment [5], the NADPH fluorescence slope is -2.4e-05 (inactive). Further, the slope in experiment [6] was 0.00559 (inactive).
Take `Cc1ccc2c(c1)C(N1CCCC1=O)CC(c1ccco1)N2` (centres undefined): the cell count in experiment [1] is 343. In addition, the inhibition was 0% (inactive) in experiment [1], -7.7% (inactive) in experiment [3], -30.3% (inactive) in experiment [7] and 98.9% (active) in experiment [8]. In addition, in experiment [2], the inhibition of aggregation was 14.5% (inactive). The nuclei count was 94.2% in experiment [2] and 106% in experiment [3]. Also, the fluorescence slope in experiment [4] is -0.407 (inactive). Also, in experiment [5], the NADPH fluorescence slope is 3.1e-05 (inactive). Besides, the slope in experiment [6] is 0.00529 (inactive).
For `O=C(OCCN=C1NS(=O)(=O)c2ccccc21)C1CC(=O)N(c2ccc(Cl)cc2)C1` (centres undefined), in experiment [1], the cell count amounted to 354. Also, the inhibition in experiment [1] was 2.7% (inactive); in experiment [3], -44.7% (inactive); in experiment [7], 6.2% (inactive); in experiment [8], 23.6% (inactive). The inhibition of aggregation in experiment [2] was -0.2% (inactive). Further, the results for the nuclei count in experiment [2] and in experiment [3] were 118% and 107%, respectively. In addition, in experiment [4], the fluorescence slope was -0.448 (inactive). Further, in experiment [5], the NADPH fluorescence slope is 2.4e-05 (inactive). The slope in experiment [6] was 0.00337 (inactive).
As to `O=C(c1ccco1)N1CCN(S(=O)(=O)c2ccc(C3CCCCC3)cc2)CC1`, the cell count in experiment [1] came out at 400. The inhibition in experiment [1] was 7.2% (inactive); in experiment [3], -44.9% (inactive); in experiment [7], -0.0986% (inactive); in experiment [8], -28.6% (inactive). Further, the inhibition of aggregation in experiment [2] was -1.8% (inactive). For the same compound, the results for the nuclei count in experiment [2] and in experiment [3] were 102% and 109%, respectively. The fluorescence slope in experiment [4] is -0.501 (inactive). In addition, in experiment [5], the NADPH fluorescence slope is -3.8e-05 (inactive). Further, the slope in experiment [6] is 0.00443 (inactive).
For `COc1ccc(NC(=O)NCCN2C(=O)C3C4C=CC(C4)C3C2=O)cc1` (centres undefined), the cell count in experiment [1] stood at 572. Further, the inhibition was -0.8% (inactive) in experiment [1], -25.1% (inactive) in experiment [3], -29.6% (inactive) in experiment [7] and -73.3% (inactive) in experiment [8]. Moreover, the inhibition of aggregation in experiment [2] is 0.8% (inactive). For the same compound, the nuclei count in experiment [2] was determined as 75.5%; in experiment [3] it was 110%. For the same compound, the fluorescence slope in experiment [4] was -0.54 (inactive). Further, the NADPH fluorescence slope in experiment [5] is -3.1e-05 (inactive). The slope in experiment [6] was 0.00569 (inactive).
